# Screens: PubChem BioAssay, National Center for Advancing Translational Sciences (NCATS)
# Tb PGK inh = qHTS Assay to Find Inhibitors of Phosphoglycerate Kinase; AID 602233, 2012; 380,000 tested, 0.043% active; Phosphoglycerate kinase, glycosomal (Trypanosoma brucei brucei), P07378; PGK/GAPDH coupled, Kinase-Glo luminescence, 60 min; Potency, µM (doses to about 57.5 µM), for the others: top-dose activity change, negative = inhibition, usual class: inhibitors; also: potency is read from the fitted curve at half-maximal effect; % is scaled to controls: 0 for no effect and ±100 for the full control effect; nearly all actives have a fitted effect of over 60% in size
#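 Luminescent ATP detection (Kinase-Glo Plus) follows a 60-minute room-temperature incubation, with wells lacking PGK as controls. Buffer: 100 mM TEA (pH 7.6), 5 mM MgCl2, 0.01% Tween-20. Coupling enzyme GAPDH (100 nM final) supplies unstable 1,3-BPG in-well.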
# PI5P4K alpha inh = qHTS for Inhibitors of phosphatidylinositol 5-phosphate 4-kinase (PI5P4K). AID 652105, 2013. max response, %. 330,000 tested, 1.2% active. PI5P4Kalpha enzyme, ADP-Glo luminescence, 60 min; active compounds read low; active = max response of -50% or lower; inconclusive = between -30% and -50%; inactive = -30% or higher; also: value at the top dose of about 77 µM; % is scaled to controls: 0 for no effect and ±100 for the full control effect
#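 Quantitative HTS of the MLSMR library against PI5P4Kalpha with substrate. ATP added last at 5 microM final; room temperature, 60 minutes. Remaining ATP depleted, ADP converted and read as luminescence.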
# FEN1 inh-1 = qHTS Assay for the Inhibitors of Human Flap endonuclease 1 (FEN1); Recombinant FEN1 flap cleavage, fluorescence, 15 min; 390,000 tested, 0.35% active; P39748; Potency, µM (top dose mostly 114 µM), without a hit: at the top dose activity change, negative = inhibition, usual class: inhibitors; also: potency is read from the fitted curve at half-maximal effect; % is scaled to controls: 0 for no effect and ±100 for the full control effect; nearly all actives have a fitted effect of over 65% in size
# Target sequence (P39748 whole entry, looked up): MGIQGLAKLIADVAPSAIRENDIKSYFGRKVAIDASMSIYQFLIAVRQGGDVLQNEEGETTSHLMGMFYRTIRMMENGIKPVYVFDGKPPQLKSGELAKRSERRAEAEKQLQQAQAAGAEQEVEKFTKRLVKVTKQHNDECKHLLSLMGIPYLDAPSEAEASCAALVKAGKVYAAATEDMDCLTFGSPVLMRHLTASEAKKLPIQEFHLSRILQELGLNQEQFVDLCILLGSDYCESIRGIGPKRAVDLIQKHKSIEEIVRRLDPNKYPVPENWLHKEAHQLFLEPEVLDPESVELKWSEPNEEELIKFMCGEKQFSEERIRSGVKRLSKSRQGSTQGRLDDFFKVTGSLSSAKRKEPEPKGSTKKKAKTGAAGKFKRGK
#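 Steps: FEN1 (10 nM) dispensed; compound added by pin tool; 15 min at room temperature; substrate added to 50 nM final; reads at 0 min and 15 min; data normalized and fitted (four-parameter Hill).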
# Pin1 inh = qHTS Assay to Find Inhibitors of Pin1; Pin1 FP peptide displacement, HiFluor488, 10 min; Potency, µM (doses to about 115 µM), without a hit: at the highest dose activity, negative = inhibition, usual class: inhibitors; 390,000 tested, 0.009% active; AID 504891, 2011; active = well fitted inhibition curve with a large enough effect in the polarisation, with a control signal flat, not every such curve was filed as active; inconclusive = small, poorly fitted or top-dose-only effect, or effect the other way, or a change in a side signal; inactive = no such curve, though single readings can be large or run the other way; the % refers to the polarisation; also: potency is read from the fitted curve at half-maximal effect; % is scaled to controls: 0 for no effect and ±100 for the full control effect
# Target sequence (Q13526 whole entry, looked up): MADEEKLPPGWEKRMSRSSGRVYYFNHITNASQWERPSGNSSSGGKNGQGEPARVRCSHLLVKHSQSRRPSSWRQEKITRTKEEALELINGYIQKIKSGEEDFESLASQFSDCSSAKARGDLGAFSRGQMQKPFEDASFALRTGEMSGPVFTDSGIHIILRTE
# WRN inhibitor = qHTS for Inhibitors of WRN Helicase; Bifunctional 3'-5' exonuclease/ATP-dependent helicase WRN (Homo sapiens), Q14191; WRN helicase unwinding, fluorescent forked duplex, kinetic; Potency, µM (top dose mostly 114 µM), without a hit: at the highest dose activity change, negative = inhibition, actives largely listed as inhibitors; 360,000 tested, 0.46% active; AID 651768, 2012; also: potency is read from the fitted curve at half-maximal effect; % is scaled to controls: 0 for no effect and ±100 for the full control effect; nearly all actives have a fitted effect of over 55% in size
#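 Screening of the MLSMR collection measured strand separation of a quenched forked DNA duplex (100 nM) by 20 nM WRN with 2 mM ATP, all final. Compounds were preincubated with enzyme 15 min at room temperature.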
# GRP78 ERSR act = qHTS for Inducers of the Endoplasmic Reticulum Stress Response (ERSR) in Human Glioma: qHTS. U87-MG GRP78 promoter luciferase reporter, 16 h. Potency, µM, for the others: at the top dose activation, usual class: activators. 420,000 tested, 0.02% active. AID 602332, 2012; also: potency is read from the fitted curve at half-maximal effect; series mostly up to about 76 µM; % of control where 0% means no effect; nearly all actives have a fitted effect of over 35% in size
#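 ERSR induction read as luciferase luminescence (Bright-Glo, 10 min at room temperature) in stably transfected human U87-MG glioma cells exposed to compounds for 16 h, using GRP78 as sensor.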
# FEN1 inh-2 = qHTS Assay for the Inhibitors of FEN1: Confirmatory Assay for Cherry-picked Compounds; shares compounds with FEN1 inh-1; FEN1 flap cleavage, TAMRA/BHQ2 fluorogenic DNA substrate; Potency, µM, hits mostly inhibitors; 880 tested, 79% active; AID 720498, 2013; also: potency is read from the fitted curve at half-maximal effect; nearly all actives have a fitted effect of over 60% in size
# Active calls of the source: *; i = inactive; ? = inconclusive; nt = no result given; [ ] = another dose, or the depositor's remark. Most compounds without a hit are left out; they make up all but 1.3% or so of the library. Unless noted, calls follow the shape of the dose curve; as a rule, active = well fitted curve in the direction sought with a large enough effect; inconclusive = small, poorly fitted or top-dose-only effect, or another doubt; inactive = no such curve, though single readings can be large; an effect the other way counts as inactive or inconclusive.
SMILES,Tb PGK inh,PI5P4K alpha inh,FEN1 inh-1,Pin1 inh,WRN inhibitor,GRP78 ERSR act,FEN1 inh-2
Cc1ccc(C(=O)N/C(=C/c2ccc(-c3ccc([N+](=O)[O-])cc3)o2)C(=O)NCCCN(C)C)cc1,i,-7.5,?,?,8.1%[11.6 µM],-5.9%,42.6*
CCOC(=O)C1=C(COC(=O)c2ccc([N+](=O)[O-])s2)NC(=O)NC1C (stereo not given),-2.1%,-3.3,?,nt,25.4%,?,4.26*
CCN(C)c1ccc(/C=C/c2ccnc3ccccc23)cc1,nt,nt,-5.2%,nt,nt,-1.8%,nt
COc1ccccc1/C=c1\sc2nc(-c3ccco3)nn2c1=O,?,-69.2*,50.1µM*,?,39.8µM*,-4.2%,?
CCOc1ccc(N=Cc2c(C)[nH]n(-c3nc4ccccc4[nH]3)c2=O)cc1,?,-18.8,?,?,?,-7.2%,?
O=c1cc(-c2ccccc2O)oc2cc(O)ccc12,nt,nt,nt,nt,nt,-3.2%,nt
COc1ccc2c(c1)OC(C)CN(CC(=O)NCc1cn[nH]c1-c1ccc(F)cc1)C2 (stereo not given),nt,nt,nt,nt,nt,-0.5%,nt
COC(=O)c1sccc1NC(=O)c1c(Cl)cccc1Cl,-6.9%,1.2,-1.5%,4.1%,-9.7%,-4.1%,nt
O=C(Nc1ncccc1O)c1c(O)c2ccccc2[nH]c1=O,5.1%,6.3,?,?,-24.3%[11.6 µM],-2.6%,?
O=C(O)c1cc2ccccc2c2c1C(=O)c1ccccc1-2,-6.8%,-14.4,nt,nt,-11.7%,-1.8%,nt
C#CCOCCOCCOCCNc1nc(N2CCN(C(=O)CCCCCCCCCCNC(=O)Cn3cc(C[C@@H](C)O)nn3)CC2)nc(N2CCN(C(=O)CCCCCCCCCCNC(=O)[C@@H](CCSC)n3cc(CCO)nn3)CC2)n1,-5.3%,0.5,-4.0%,6.1%,0.3%,3.3%,nt
COc1cccc2nc3c(C(=O)NCCN(C)C)cccc3cc12,i,-23.2,12.6µM*,?,13.5%[11.6 µM],?,30.1*
O=C(O)c1cc([N+](=O)[O-])c(Sc2nc3ccccc3[nH]2)c([N+](=O)[O-])c1,nt,-26.6,15.6%,-10.6%,?,-4.0%,nt
O=C(CN1C(=O)/C(=C/c2ccco2)SC1=S)Nc1ccc(C(=O)O)c(O)c1,28.2µM*,-67.5*,3.3%,33.7%,35.5µM*,-6.7%,26.9*
CC1=C(C#N)c2nc(N)c(C#N)c(C)c2/C1=C\c1ccc(-c2ccccc2C(=O)O)o1,-28.9%,-72.2*,39.8µM*,nt,25.1µM*,1.7%,47.8*
CN(CCC#N)C(=O)COC(=O)c1c2c(nc3ccccc13)/C(=C/c1ccco1)CC2,?,-67.9*,50.1µM*,?,?,1.8%,67.5*
COC(=O)[C@@H]1CCCN1C(=O)c1c(OC)cc(=O)n2c1CCN(Cc1ccc3c(c1)OCCO3)CC2,nt,nt,nt,nt,nt,1.1%,nt
C[C@@H]1O[C@@H](Oc2c(-c3cc(O)c(O)c(O)c3)oc3cc(O)cc(O)c3c2=O)[C@H](O)[C@H](O)[C@H]1O,-29.9%,?,2.24µM*,?,-15.3%,-1.3%,3.01*
C[C@](N)(Cc1ccc(O)c(O)c1)C(=O)O,-6.0%,-67.0*,-7.2%,?,nt,-0.2%,?
O=[S+]([O-])(c1ccc(-c2ccccc2)cc1)N1CCN([S+](=O)([O-])c2ccc3c(c2)OCCO3)CC1,nt,nt,nt,3.0%,nt,nt,nt
COc1ccc(/C=N\NC(=O)c2cc(O)c(O)c(O)c2)cc1COc1ccc(C(=O)OCC(C)C)cc1,-2.0%,-71.8*,?,?,-6.2%[11.6 µM],1.8%,33.8*
CCOc1cccc(NC(=O)CSc2ncc(-c3ccccc3)[nH]2)c1,-9.2%,nt,-14.3%,-3.8%,nt,0.6%,nt
CN1CCCC1CCNc1ccc2sc3ccccc3c(=O)c2c1 (stereo not given),10.6%,0.7,39.8µM*,2.8%,-30.4%,-1.6%,37.9*
CCCc1cc(=O)[nH]c2nnc(SCC(=O)Nc3nccs3)n12,-4.6%,-6.4,13.8%,-0.7%,-5.2%,-0.9%,nt
Cc1ccnc(NC(c2ccccc2)c2ccc3cccnc3c2O)c1 (stereo not given),-7.2%,-4.3,-18.3%,1.1%,-6.7%,-7.5%,nt
SMILES,Tb PGK inh,PI5P4K alpha inh,FEN1 inh-1,Pin1 inh,WRN inhibitor,GRP78 ERSR act,FEN1 inh-2
COc1ccc(-c2nc3c(C(=O)NCCN(C)C)cccc3c3ccccc23)cc1,-6.0%,-8.1,31.6µM*,-3.9%,55.9%,5.8%,33.8*
CC(=O)c1sc2nc(CSc3nnnn3-c3ccccc3)[nH]c(=O)c2c1C,-11.7%,-82.9*,79.4µM*,?,28.2µM*,-3.8%,?
COc1cc(N/C(N)=N/c2nc(C)cc(C)n2)cc(OC)c1,3.7%,-3.1,?,3.9%,39.1%,-3.7%,53.6*
COCc1c(C(=O)NC2CCCCC2)cnn1-c1nccc(-c2cc(C)sc2C)n1,nt,nt,nt,nt,nt,5.2%,nt
CCC1C(=O)NCCN1Cc1ccc2c(c1)CN(Cc1cccc(OC)c1)CCO2 (stereo not given),nt,nt,nt,nt,nt,-4.5%,nt
Cc1ncc2c(c1CNC(=O)c1ccc3c(c1)OCO3)CCN(C(=O)c1csc3c1CCCC3)C2,nt,nt,nt,nt,nt,-2.8%,nt
Cn1c2cc(S(C)(=O)=O)sc2c2cnn(Cc3ccccc3F)c(=O)c21,nt,nt,nt,13.7%,nt,nt,nt
Cc1ccc(NC(=O)c2cc(S(=O)(=O)N3CCCCC3)ccc2N2CCOCC2)cc1S(=O)(=O)N(C)C,i,4.5,-6.8%,2.4%,-4.0%,-1.6%,nt
CN1C(=O)c2ccccc2N(C)C1c1ccc2c(c1)OCO2 (stereo not given),-8.4%,3.9,6.5%,4.5%,-6.0%,0.5%,nt
Cc1cccc(N/N=C/c2ccc(O)c(O)c2O)c1,-6.0%,-23.3,25.1µM*,-10.1%,-9.4%[11.6 µM],0.9%,?
O=C(CCN1C(=O)/C(=C\C=C\c2ccccc2)SC1=S)Nc1ccc(C(=O)O)cc1,-15.5%,?,-19.1%,nt,56.2µM*,18.8%,?
COc1ccccc1C(=O)N[C@@H]1c2ccccc2C2(CCN(Cc3cccnc3)CC2)[C@H]1O,nt,nt,nt,nt,nt,-5.2%,nt
N#Cc1nc(Nc2ccc(C(F)(F)F)cc2)nc(NC2CCCC2)n1,nt,nt,nt,10.0%,nt,nt,nt
Cn1c(CSc2nc3ccccc3s2)nnc1SCC(=O)NCc1ccccn1,0.4%,2.0,8.3%,?,-3.3%,0.9%,nt
